Source: PubChem BioAssay
Only some compounds are listed: those with a hit (about 2.3% of all), similar ones and a draw of the others.
Pf Dd2 growth = P. falciparum Dd2 growth inhibitors, primary screen, SYBR Green fluorescence, single dose replicates. 72 h; active compounds read low. activity change, % at 10 µM. actives 2.3% (n = 94,000). AID 1159554, 2015; in the data active = activity change below about -80%
C diff HTS = C. difficile growth inhibitors, primary screen, HTS. Clostridium difficile clinical isolate growth, OD600, 24 h; active compounds read low. growth activity, negative = inhibition, % at 16 µg/mL (by protocol). actives 0.25% (n = 86,000). AID 1259249, 2017;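 active = mean growth activity at or below -80% and every replicate also at or below -80%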;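 note: 0% = DMSO wells and -100% = levofloxacin 16 µg/mL wells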
* = called active by the depositor; . = no result given.

SMILES | Pf Dd2 growth | C diff HTS
Cc1ccccc1S(=O)(=O)N1C[C@@H](O)COC[C@H]2O[C@H](CC(=O)N3CCC(Cc4ccccc4)CC3)CC[C@@H]21 | -28.5 | 1.9
COc1ccc2c3c([nH]c2c1)[C@H](CO)N(C(=O)C1CCOCC1)CC31CCN(Cc2nccs2)CC1 | -87.6* | -3.6
COc1ccc2c3c(n(C)c2c1)[C@H](CO)N(CC1CC1)CC31CN(C(=O)c2ccc3c(c2)OCO3)C1 | -89.3* | 1.5
CC(C)NC(=O)N1[C@@H](C#N)[C@@H](c2ccc(C#CC3CCCC3)cc2)[C@@H]1CO | -7.5 | 2.9
C[C@@H]1CN([C@H](C)CO)C(=O)c2cc(C#CCc3ccccc3)cnc2O[C@@H]1CN(C)C(=O)C1CC1 | -20.3 | .
CC(C)c1cn(CC[C@@H]2CC[C@H](NS(=O)(=O)c3ccc(Cl)cc3)[C@@H](CO)O2)nn1 | -20.4 | -1.9
CO[C@H]1CN(C)C(=O)c2ccc(NC(=O)c3nc4ccccc4s3)cc2OC[C@@H](C)N(Cc2ccncc2)C[C@H]1C | -31.5 | .
C[C@H](CO)N1C[C@H](C)[C@@H](CN(C)C(=O)Nc2ccc3c(c2)OCO3)OCCCC[C@H](C)Oc2ccc(NC(=O)Nc3ccc(C(F)(F)F)cc3)cc2C1=O | -57.0 | 7.9
COc1ccc(S(=O)(=O)Nc2ccc3c(c2)C(=O)N([C@@H](C)CO)C[C@@H](C)[C@@H](CN(C)S(=O)(=O)c2ccc(C)cc2)OCCCC[C@@H](C)O3)cc1 | -53.1 | .
C[C@@H]1CCCCO[C@@H](CN(C)S(=O)(=O)c2ccc(F)cc2)[C@@H](C)CN([C@@H](C)CO)C(=O)c2cc(NC(=O)Nc3cccc4ccccc34)ccc2O1 | -83.8* | 3.6
COc1ccc2c3c([nH]c2c1)[C@H](CO)N(C(=O)C1CC1)CC31CCN(Cc2nccs2)CC1 | -51.0 | -3.9
CCCC#Cc1ccc2c(c1)O[C@H](CN(C)C(=O)c1cnccn1)[C@@H](C)CN([C@@H](C)CO)S2(=O)=O | -38.8 | 4.9
CCCC#Cc1ccc2c(c1)O[C@@H](CN(C)Cc1ccncc1)[C@H](C)CN([C@@H](C)CO)S2(=O)=O | -86.8* | 15.5
N#C[C@@H]1[C@@H](c2ccc(C#CC3CC3)cc2)[C@H](CO)N1S(=O)(=O)c1ccccc1 | -63.6 | 0.2
C[C@@H]1CN([C@@H](C)CO)C(=O)c2cc(NC(=O)CCCN(C)C)ccc2O[C@@H](C)CCCCO[C@H]1CN(C)Cc1ccc(C(F)(F)F)cc1 | -84.0* | 2.4
Cc1noc(C)c1S(=O)(=O)Nc1ccc2c(c1)C(=O)N([C@H](C)CO)C[C@H](C)[C@H](CN(C)CC1CCCCC1)O2 | 14.3 | 5.0
CCC(=O)N1[C@H](CO)[C@H](c2ccc(C3=CCCCC3)cc2)[C@H]1CNCC1CCC1 | -85.2* | 9.8
O=C(NCC1CC1)[C@@H]1[C@@H](CO)[C@@H]2Cn3c(ccc(-c4ccc(F)cc4)c3=O)[C@H]1N2 | -6.5 | 0.0
C[C@@H]1CCCCO[C@@H](CN(C)CC2CCCCC2)[C@H](C)CN([C@H](C)CO)C(=O)c2cc(NC(=O)Nc3ccc4c(c3)OCO4)ccc2O1 | -81.0* | 3.3
C[C@@H](NC(=O)C[C@@H]1C[C@@H]2c3cc(NC(=O)C4CCC4)ccc3O[C@@H]2[C@H](CO)O1)c1ccccc1 | -26.1 | -25.3
O=C(c1ccc(F)cc1)N1CC(=O)N2[C@@H](CO)[C@H](c3ccc(-c4cccnc4)cc3)[C@@H]2C1 | 11.6 | 4.2
C[C@@H]1CCCCO[C@H](CN(C)Cc2ccc(C(F)(F)F)cc2)[C@@H](C)CN([C@@H](C)CO)C(=O)c2cc(NC(=O)CCCN(C)C)ccc2O1 | -88.2* | 1.1
C/C=C/c1cnc2c(c1)C(=O)N([C@H](C)CO)C[C@H](C)[C@H](CN(C)C(=O)Nc1ccc(C(F)(F)F)cc1)O2 | -3.0 | -1.7
C[C@@H]1CCCCO[C@@H](CN(C)S(=O)(=O)c2ccc(Cl)cc2)[C@@H](C)CN([C@H](C)CO)C(=O)c2cc(NC(=O)CCC(F)(F)F)ccc2O1 | -78.2 | 3.6
CO[C@@H]1CN(C)C(=O)c2ccc(NC(=O)c3nc4ccccc4s3)cc2OC[C@@H](C)N(Cc2ccncc2)C[C@H]1C | -96.8* | .
C[C@@H]1CN([C@H](C)CO)C(=O)c2cc(NC(=O)c3ccncc3)ccc2O[C@@H]1CN(C)Cc1ccc(C(=O)Nc2ccccc2N)cc1 | -60.9 | .
N#C[C@H]1[C@@H](c2ccc(C#Cc3ccc(F)cc3)cc2)[C@H](CO)N1C(=O)C1CCCC1 | -71.6 | -7.0
COc1ccccc1S(=O)(=O)N[C@H]1CC[C@@H](CCn2cc(C3CCCC3)nn2)O[C@@H]1CO | -92.7* | 13.7
